Compound activity (PubChem BioAssay)
Only some compounds are listed: those with a hit (about 7.1% of all), similar ones and a draw of the others.
IL-1B inflam inh: inflammasome signaling inhibition, IL-1 beta readout; THP-1 LPS/ATP IL-1B secretion, AlphaLISA, 16 h; stronger effect = lower value; activity change, % at 57.5 µM; 360,000 tested, 4.7% active; AID 743279; in the data active = activity change below about -50%; inconclusive = mostly about -30% to -49%; also: % is scaled to controls: 0 for no effect and ±100 for the full control effect
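Secreted IL-1B measured by AlphaLISA bead assay after 16 h compound exposure of THP-1 cells; compounds (final up to 57.5 uM) added 1 h before LPS (250 ng/mL) and ATP (1.25 mM) stimulation; lower signal means less secretion.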
ATXN2 expr inh: inhibitors of ATXN2 expression. HEK-293 ATXN2-luciferase reporter, luminescence, 24 h. Potency, µM (doses to about 57 µM), for inactives: at the top dose activity change, negative = inhibition, usual class: inhibitors. 360,000 tested, 0.72% active; also: potency is read from the fitted curve at half-maximal effect; % is scaled to controls: 0 for no effect and ±100 for the full control effect; nearly all actives have a fitted effect of over 55% in size
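ATXN2-luciferase reporter cells (luciferase flanked by upstream and downstream ATXN2 gene portions) were treated 24 h at 37 °C with compounds at up to 57 uM. SteadyGlo luminescence gave expression; GF-AFC fluorescence gave viability.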
S2 tox: cell viability loss in ATXN counter-screen; Potency, µM (doses to about 56.7 µM), hits mostly cytotoxic; 400,000 tested, 0.49% active; AID 651635; S2 cells (HEK-293 line with an ATXN2-luciferase reporter) viability, CellTiter-Fluor protease fluorescence, 24 h; also: potency is read from the fitted curve at half-maximal effect; nearly all actives have a fitted effect of over 40% in size
PINK1 expr mod: changes PINK1 expression | PINK1 immunofluorescence, high-content cytometry, 24 h | Potency, µM (titrated, usually from 76.6 µM), for inactives: at the top dose activation (PINK1 increase), most hits filed as activators | 410,000 tested, 0.2% active | AID 624263; active = well fitted activation curve with a large enough effect; inconclusive = small, poorly fitted or top-dose-only effect; cell line not stated here; also: potency is read from the fitted curve at half-maximal effect; % of control where 0% means no effect; nearly all actives have a fitted effect of over 65% in size
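Fluorescence from anti-PINK1 antibody, together with nuclear and cell stains, was scanned on a laser-scanning cytometer. Before staining, stable-line cells were incubated 24 hours with compounds at 5 concentrations; primary antibody 12 h at 10 degrees C.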
MCF10A rerep: induces DNA re-replication in MCF 10a normal breast cells; MCF 10A DNA re-replication, Hoechst nuclear intensity, 48 h; 350,000 tested, 2.9% active; AID 624296; Potency, µM (series often up to 46.1 µM), without a hit: at the highest dose activity, positive = re-replication, most hits filed as activators; also: potency is read from the fitted curve at half-maximal effect; % of control where 0% means no effect; nearly all actives have a fitted effect of over 50% in size
SW480 rerep: DNA re-replication induction in SW480 cells; SW480 DNA re-replication, Hoechst DNA content imaging, 48 h; Potency, µM (titrated, usually from 46.1 µM), inactives show at the highest dose re-replication activation, actives largely listed as activators; 340,000 tested, 1.8% active; AID 624297; also: potency is read from the fitted curve at half-maximal effect; % of control where 0% means no effect; nearly all actives have a fitted effect of over 55% in size
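Treated cells incubate 48 hr (37 C, 5% CO2), are stained 40 min with Hoechst, and nuclear fluorescence is enumerated; a rise in nuclei with high DNA signal marks re-replication.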
An asterisk follows results filed as active; i = inactive; ? = inconclusive; . = no result given; [ ] = another dose, or the depositor's remark. Unless noted, calls follow the shape of the dose curve; as a rule, active = well fitted curve in the direction sought with a large enough effect; inconclusive = small, poorly fitted or top-dose-only effect, or another doubt; inactive = no such curve, though single readings can be large; an effect the other way counts as inactive or inconclusive.

SMILES	IL-1B inflam inh	ATXN2 expr inh	S2 tox	PINK1 expr mod	MCF10A rerep	SW480 rerep
C[C@@]12C(=O)Nc3ccccc3C(=O)N1[C@H]1c3cc(Cl)ccc3OC[C@@H]1[C@@H]2c1ccccc1	?	-29.2%	i	3.8%	7.31µM*	?
COc1ccc2[nH]c3c(=O)n(N)c(C)nc3c2c1	0.0	0.8%	i	1.1%	-4.3%	.
COc1ccc2c(c1)C(C)=CC(C)(C)N2S(=O)(=O)c1ccc(NC(C)=O)cc1	66.6	-10.9%	i	3.8%	?	1.46µM*
CC(=O)N(NC(=O)c1ccccc1Cl)C1CC(=O)N(c2ccc(C)cc2)C1=O (centres undefined)	15.5	2.7%	i	.	16.4µM*	18.0%
O=C(NCCN1CCOCC1)c1ccc2c(c1)N(Cc1cccc(F)c1)C(=O)c1ccccc1S2	?	-16.2%	i	0.3%	11.0%	-14.3%
COc1ccc2sc(-c3ccc(SC)cc3)c(/C=C/c3ccc(OC)c(OC)c3)c2c1	2.8	2.4%	i	1.0%	9.2µM*	16.5%
COc1ccc(C(=O)C2CCCN(Cc3ccc4nonc4c3)C2)cc1OC (centres undefined)	-18.1	-1.5%	i	1.2%	5.3%	-3.9%
O=C1/C(=C/c2ccccc2)SC(=S)N1CCCC(=O)N1CCCCC1CCO (centres undefined)	-58.8*	-32.4%	i	2.3%	10.2%	15.0%
Cc1ccc(Cc2nc3ccccc3[nH]2)cc1	24.7	29.1%	i	0.4%	-9.0%	-4.3%
COc1c(Cl)cc(Cl)cc1C(=O)Nc1ccc(CN2CCOCC2)cc1	-58.2*	0.4%	i	1.4%	?	3.1%
COc1cc(C2Nc3cccc4cccc(c34)N2)ccc1O	-82.8*	-6.2%	?	8.8%	0.7%	-0.8%
Cc1cc(C)cc(OCC(=O)Nc2ccccc2N2CCCCC2)c1	23.1	-11.5%	i	4.0%	8.2µM*	?
COc1ccc(OC)c(/C=N\NC(=O)c2cc3c(ccc4ccccc43)o2)c1	-19.8	-2.2%	.	11.4%	?	14.8%
COc1cccc(CN2CCC2(C)C(=O)Nc2cccc3cccnc23)c1OC (centres undefined)	-1.2	2.51µM*	?	7.1%	.	.
Cc1cccc(Cn2c(C)c(C)c3cc(C(=O)NCc4ccco4)ccc32)c1	.	.	.	6.0%	.	.
Oc1cccc2ccc(/C=C/c3ccccc3Br)nc12	62.0	-0.2%	i	21.8%	?	6.51µM*
COc1ccc(C(=O)NCc2cccnc2)cc1OC	-12.5	3.1%	i	1.0%[38.3 µM]	0.9%	-5.7%
CC1=C(C(=O)OC2CCCCC2)C(c2ccc(O)cc2)NC(=O)N1 (centres undefined)	-6.1	.	i	1.4%	2.3%	-3.8%
COc1cc(=O)n2c(c1C(=O)NCc1ccc3c(c1)OCO3)CCN(C(=O)c1ccc(C)cc1)CC2	.	.	i	-0.4%	.	.
CCN(CC)c1nc(OCCNC(=O)Nc2ccccc2)nc(N(CC)CC)n1	-63.4*	-7.6%	i	15.5%	?	18.9%
O=C(Cc1ccc(Br)cc1)Nc1nc2ccccc2[nH]1	17.8	29.3%	i	4.6%	8.6%	5.8%
Cc1cccc(-c2cc3nc4c(c(N5CCOCC5)n3n2)CCCC4)c1	-25.9	74.8%	i	?	1.0%	-0.1%
Cc1nnc(Sc2cc(NCCCO)c([N+](=O)[O-])c3nonc23)s1	-105.3*	?	.	1.4%	18.8%	-3.4%
Cn1c(NCc2ccco2)nc2c1c(=O)n(Cc1ccc(Cl)cc1)c(=O)n2C	-24.0	-21.8%	i	-0.6%	?	0.9%
CCCCn1c(-c2ccc(F)c(F)c2)nc2cc3[nH]c(=O)c(C(C)C)nc3cc21	-19.2	-6.6%	i	2.0%	23.1µM*	0.1%
SMILES	IL-1B inflam inh	ATXN2 expr inh	S2 tox	PINK1 expr mod	MCF10A rerep	SW480 rerep
CC(=O)c1ccc(C(=O)NCC2Cc3cccc(-c4ncccn4)c3O2)cc1 (centres undefined)	.	.	i	0.3%	.	.
O=C1/C(=C/c2ccccc2F)SC(=S)N1CC(=O)N1CCCCC1c1cccnc1 (centres undefined)	-61.2*	.	?	0.7%	?	-2.6%
Cc1ccc(S(=O)(=O)c2nnn3c2nc(N2CCOCC2)c2ccccc23)cc1C	-66.4*	7.4%	i	0.1%	-0.5%	1.2%
Cc1cc(C)cc(OCC(=O)NCC2(N(C)C)CCCCC2)c1	.	-8.8%	i	-0.5%	.	.
Cc1ccc(CN(C(=O)COc2ccccc2[N+](=O)[O-])c2ccccn2)cc1	.	-4.5%	?	-0.1%	.	.
O=C(CCl)NCCN1C(=O)S/C(=C\c2cccnc2)C1=O	-70.4*	-7.4%	?	18.1%	?	?
CN(CC(=O)Nc1ccccc1Cl)CC(=O)Nc1sc2c(c1C(N)=O)CCC2	?	-8.0%	?	-2.6%	3.26µM*	?
COc1ccc(NC(=O)CSc2oc(-c3ccc(F)cc3)nc2S(=O)(=O)c2ccc(C)cc2)c(OC)c1	.	16.3%	i	-1.3%	.	.
CCS(=O)(=O)c1nc(S(=O)(=O)c2ccc(Cl)cc2)c(N2CCN(CCO)CC2)s1	-16.9	.	.	-1.8%	0.1%	-6.1%
O=C(Nc1ccc(CN2CCOCC2)cc1)c1ccc(Br)o1	-7.3	.	i	2.8%	2.4%	?
Cc1ccccc1NC(=O)CN1C(=O)S/C(=C\c2ccc(-c3cc(C(=O)O)ccc3C)o2)C1=O	-3.7	-25.7%[11.3 µM]	.	12.9%	?	8.6%
C#CCN(C[C@H]1[C@H](OC(=O)NCc2ccccc2F)[C@H](OC(=O)NCc2ccccc2F)C[C@H]2C(=O)N(c3ccccc3)C(=O)[C@@H]12)S(=O)(=O)c1ccc(C)cc1	-19.8	7.8%	i	1.7%	.	.
C[C@H](O)Cc1cc2ccccc2c(=O)o1	3.8	3.1%	i	1.3%	2.91µM*	1.1%
O=S(=O)(Nc1nccs1)c1ccc(F)cc1	5.9	-9.0%	.	3.0%	2.31µM*	15.8%
CCN(CC)C(=O)CSc1nc(N)c(C#N)c(-c2cccs2)c1C#N	24.1	-17.4%	i	?	18.2%	7.8%
C/C(=N/Nc1ccnc2cc(Cl)ccc12)c1ccc(N)cc1	-9.5	0.0%	25.1µM*	-0.6%	5.7%	4.0%
CCN(CC)S(=O)(=O)c1ccc2c(c1)N(CC(=O)NCCCN1CCN(c3ccccc3F)CC1)C(=O)CO2	.	.	.	0.2%	.	.
COc1ccccc1CCc1nc2ccccc2n1C1CCN(C(=O)c2cc(C)nn2C)CC1	.	.	i	-0.7%	.	.
COc1cccc(N2CCN(c3ncnc4onc(-c5ccc(F)cc5)c34)CC2)c1	.	5.1%	i	7.4%	.	.
NC(CSC(c1ccccc1)(c1ccccc1)c1ccccc1)C(=O)O (centres undefined)	9.7	-22.5%	?	11.1%	6.51µM*	6.51µM*
